“And” between values parts separate entries of the source, which are not always exact repeats. Equal values may be shown once. This is part of a sample that, as a whole, favours compounds with a hit. Of some 83,000 tested, about 20% had one in any assay.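 Step 1: grow cells in 96-well plates. Step 2: add test compound at a single concentration. Step 3: incubate 48 h. Step 4: record percent growth.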 A number with no mark means an inactive call. The source made the active and inactive calls. How the source made its calls: active means growth percent below 10; inactive means the rest.
What follows are compounds tested on MDA-MB-468 breast (assay: NCI-60 one-dose screen, 48 h (100 = growth as untreated, 0 = no growth, -100 = all killed)). Settings: 10 µM unless noted.

| Compound | growth |
| --- | --- |
| Cc1ccc(Cl)cc1N1CCN(C(=O)[C@@H]2C[C@@H]2c2ccc(F)cc2)CC1 | 75.3% |
| COc1ccc(-c2ccc(-c3ccc(C(=N)N)s3)s2)cc1 | -75.9% (active) |
| CC(C)Cn1c2c(c(=S)[nH]c1=O)CCC2 | 112% |
| CC(=O)NCC1c2c(n(C)c3c(Cl)c(Cl)ccc23)C(=O)NC1(C)C (stereo not given) | 109% |
| O=C(Nc1nc2ccccc2s1)c1cc(-c2ccc(F)cc2)n2nc(-c3ccccc3)cc2n1 | 118% |
| COc1cc(-c2nn(-c3cccc(NC(=O)Nc4cccc(C(F)(F)F)c4)c3)cc2-c2ccncc2)ccc1Cl | -27.6% (active) |
| O=C(/C=C/c1ccc(C(F)(F)F)cc1)c1ccc(Nc2nc(NCCO)nc(Nc3ccc(Cl)cc3)n2)cc1 | 69.4% |
| O=C(c1ccc(Cl)cc1Cl)N1CCOCC1 | 99.5% |
| Clc1ccc2[nH]c3c(NCCCN4CCOCC4)ncnc3c2c1 | 33.7% |
| O=C1/C(=C/c2ccccc2[N+](=O)[O-])Oc2ccc(O)cc21 | 20.3% |
| O=C1Nc2ccccc2/C1=C/c1cccs1 | -20.2% (active) |
| CNc1nc2c(s1)C(c1cc(F)ccc1F)CC(=O)N2 (stereo not given) | -2.32% (active) |
| COc1cc(C2CC(c3ccccc3)=NN2C=O)ccc1Oc1ccnc2cc(Cl)ccc12 (stereo not given) | 16.5% |
| c1cc(-c2nnc(SSc3ncnc4nc[nH]c34)o2)ccn1 | -9.07% (active) |
| Cc1ccc2c(c1)C(C)Cc1c(N(C)C)ncnc1N2C (stereo not given) | 13% |
| COc1ccc(-c2nc3sc(C4CC4)nn3c2/C=C2/C(=O)Nc3ccc(OC)cc32)cc1 | 23.3% |
| Cc1ccc(C(O)C2CC2)cc1 (stereo not given) | 103% |
| OCCOSCCO | 98.2% |
| NC(=O)c1c(NC(=O)c2ccc(C(F)(F)F)cc2Cl)sc2c1CCC(=O)C2 | -33.8% (active) |
| COc1ccc(OCC(=O)OC(C)C)cc1 | 84.3% |

| Compound | growth |
| --- | --- |
| CC(=O)Nc1nc(C(=O)N2N=C(C)/C(=C/c3cccs3)C2=O)cs1 | 103% |
| C=C1C(=O)O[C@H]2[C@H]1CC/C(CNC(=O)/C=C/c1cccc(OC)c1)=C\CC[C@@]1(C)O[C@@H]21 | -36.5% (active) |
| COc1cc(C(=O)c2c(N)ncn2-c2ccccc2)cc(OC)c1OC | 76% |
| Nc1n[nH]c2cc(F)c([C@@H]3Nc4ccc5[nH]ncc5c4[C@H]4C5CCC(C5)[C@@H]34)cc12 (stereo not given in full) | -11.7% (active) |
| CCOC(=O)c1n[nH]n2c1nc(=O)c1cnn(C)c12 | 113% |
| O=C(Nc1nc(-c2ccccc2)cc(-c2ccc(Cl)cc2)n1)c1ccncc1 | 106% |
| NS(=O)(=O)c1ccc(CCN2C(=O)C=CC2=O)cc1 | 103% |
| COc1ccc(-c2nn(-c3ccc(NC(=O)Nc4ccc(Cl)c(Cl)c4)cc3)cc2-c2ccncc2)cc1Cl | -33.2% (active) |
| CCOC(=O)N1CCC(N=C2CSc3nnc(-c4cc(C(F)(F)F)cc(C(F)(F)F)c4)n3N2)CC1 | 2.22% (active) |
| C=C1C(=O)O[C@H]2[C@H]1CC/C(COC(=O)/C=C\C(=O)NCc1ccc(Cn3c(=O)sn(CCI)c3=O)cc1)=C\CC[C@@]1(C)O[C@@H]21 | -36.2% (active) |
| Cn1cc(-c2cc3ncnc(Nc4ccc(NC(=O)Nc5cc(C(C)(C)C)on5)cc4)c3s2)cn1 | 31.7% |
| N#Cc1cnc2cc(OC[C@@H](O)CO)c(NC(=O)C3CCCC3)cc2c1Nc1ccc(OCc2cccc(F)c2)c(Cl)c1 | -20.9% (active) |
| CCOC(=O)c1cccnc1Nc1ccc(NC(=O)Nc2ccc(Cl)c(C(F)(F)F)c2)cc1 | 21.3% |
| CC(=O)c1c(O)cc2c3c1OC(C)(C)C1CCC(C)(CC31)O2 (stereo not given) | 85.9% |
| CCC1(C2CCCC2)NC(=O)NC1=O (stereo not given) | 101% |
| Cc1ccc(S(=O)(=O)/C(=C\c2ccc(Cl)cc2)C(=O)c2ccccc2)cc1 | 105% |
| CCCc1cc(NC)nc(S(=O)(=O)CC)n1 | 119% |
| C=C1C(=O)O[C@H]2[C@H]1CC/C(COC(=O)C(=O)c1c[nH]c3ccccc13)=C\CC[C@@]1(C)O[C@@H]21 | -59.8% (active) |
| CCCCOc1cc(C(=O)NCCN(CC)CC)c2ccccc2n1 | 81.3% and 94.3% |
| CCN(CC)CCSCCCNc1c2ccc(Cl)cc2nc2ccc(OC)cc12 | -50.2% (active) |

— PubChem BioAssay (NCI)
